# Compounds without any hit were thinned out: in the full panel of roughly 83,000, 20% have a hit.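 Treatment: one concentration, 48 hours, 96-well format. Scoring: percent growth, with anything below 10 considered active.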 Calls of active or inactive are those of the source.
# Test system: HL-60(TB) leukemia
# Test: NCI-60 one-dose screen, 48 h (100 = growth as untreated, 0 = no growth, -100 = all killed)
# Settings: 10 µM unless noted
row,Compound,growth
1,COC1=CC(c2ccc[nH]2)=N/C1=C\c1[nH]c(C)c(C(=O)CCCCC(=O)Nc2ccccc2)c1C,74.9% (inactive)
2,O=C(/C=C1\C(=O)N(Cc2ccc([N+](=O)[O-])cc2)c2ccccc21)c1ccc(OCCN2CCCCC2)cc1,-50.6% (active)
3,CCOC(=O)C/C(=N\Nc1cc(=O)[nH]c2ccc(Br)cc12)C(=O)OCC,-7.84% (active)
4,CNC(=O)c1cc(Oc2ccc3c(c2)sc2nc(-c4ccc(Cl)c(C(F)(F)F)c4)cn23)ccn1,35.8% (inactive)
5,CNCc1cccc2c1OCCOCCOCCN(C)S(=O)(=O)c1ccc(cc1)-c1cnc(N)c(n1)C(=O)N2,-37% (active)
6,COc1cc(-c2nc3ccccc3s2)ccc1OCc1nc2n(n1)S(=O)(=O)c1ccccc1N2c1ccccc1,16.2% (inactive)
7,COc1ccc(-c2nc([C@@H](C)Sc3nc(N)cc(N)n3)c(C)s2)cc1OCCN1CCOCC1,105% (inactive)
8,O=C1NC(=Nc2ccc(O)cc2)S/C1=C\c1cccs1,-4.12% (active)
9,CCCc1n(Cc2ccc3ccccc3n2)cc[n+]1Cc1ccc2ccccc2n1,-31.2% (active)
10,O=C(NCN1C(=O)c2cccc3cccc(c23)C1=O)N1CCC(Cc2ccccc2)CC1,96.1% (inactive)
11,COc1cc(C(=O)n2nc(N)c3c(C)cc(C)nc32)cc(OC)c1OC,21.6% (inactive)
12,Clc1ccc(-c2c3ccc(=[N+]4CCCCC4)cc-3oc3cc(N4CCCCC4)ccc23)cc1,-42.3% (active)
13,O=C(O)c1cn(C2CC2)c2cc(N3CCN(Cc4nnc(Nc5ccccc5)o4)CC3)c(F)cc2c1=O,91.4% (inactive)
14,CS(=O)(=O)Cc1cnc(C2OCCO2)s1,88.5% (inactive)
15,c1ccc2c(-c3c4ccsc4cc4[nH]c5ccccc5c34)c[nH]c2c1,14.3% (inactive)
16,Cc1nn(-c2ccccc2)c2nc(Cl)c(C=O)c(-c3ccccc3)c12,95.8% (inactive)
17,CCN(CC)CCN1C(=O)c2cccc3c(/C=C/CN4C(=O)c5cccc6cccc(c56)C4=O)ccc(c23)C1=O,83.4% (inactive)
18,O=C1C(=O)c2c(nc3ccc(Cl)cn23)-c2ccccc21,-79.7% (active)
19,CCSc1nnc(NC(=O)Cc2ccc(Cl)cc2)s1,96.8% (inactive)
20,CCOc1ccccc1NC(=O)c1cc2ccccc2cc1O,48.8% (inactive)

row,Compound,growth
1,CCOc1ccc(/C=N/NC(=O)c2cccc3ccccc23)cc1OCC,100% (inactive)
2,CC(C)C1C2=C(NCCN1C(=O)c1ccncc1)C(C)(C)N(Cc1ccccc1)C2=O (stereo not given),87.3% (inactive)
3,CC(=O)OCCC/C(=C/c1cc2ccccc2c2ccccc12)[N+](=O)[O-],-52.1% (active)
4,C#C[C@@]1(O)[C@@H](CO)O[C@@H](n2cnc3c(-c4ccccc4)ncnc32)[C@@H]1O,102% (inactive)
5,O=C1NC(=Nc2ccc(S(=O)(=O)Nc3nccs3)cc2)S/C1=C\c1coc2ccccc2c1=O,107% (inactive)
6,CSc1nc2c(c(=O)n1C)C(c1ccccc1)C1=C(N2)/C(=C/c2ccccc2)CCC1 (stereo not given),12.8% (inactive)
7,Oc1ccccc1/C=N/Nc1ccc2ccccc2n1,-8.13% (active)
8,CCC(c1ccc(OC)cc1)C(CC)c1ccc(OCC[N+](C)(C)C)cc1 (stereo not given),-17.4% (active)
9,O=C1C=C(c2ccccc2)C(O)(c2ccccc2)C1 (stereo not given),85.2% (inactive)
10,Cc1cccc(N2CCN(CC(O)COc3ccc(Cl)cc3)CC2)c1 (stereo not given),123% (inactive)
11,c1ccc2cc(-c3n(Cc4ccc5ccccc5n4)c4ccccc4[n+]3Cc3ccc4ccccc4n3)ccc2c1,-55.1% (active)
12,CCC[CH2][Sn]1([CH2]CCC)[O]C2C(CO)OC(n3ccc(N)nc3=O)C2[O]1 (stereo not given),-36.6% (active)
13,CCCCN1CCCn2c1nc1c2c(=O)n(CCC)c(=O)n1CCC,109% (inactive)
14,CN(C)S(=O)(=O)c1ccc(S(=O)(=O)Nc2cccc(Cl)c2N2CCCCC2)cc1,76.7% (inactive)
15,Cc1ccc(NS(=O)(=O)c2ccc(-c3cnc(C4CC4)o3)cc2)cc1,24.3% (inactive)
16,CCOP1(=O)CC(C)=C(Cl)C(P(=O)(O)O)C1 (stereo not given),11.5% (inactive)
17,CCCCCCCCCCCCCCCCCCOc1ccccc1CC(=O)NCC[N+]1(C)CCCCC1,41.8% (inactive)
18,CC1(O)CCCCC1O (stereo not given),107% (inactive)
19,CCN(C(=O)CN1CCN(c2cc3c(cc2F)c(=O)c(C(=O)O)cn3C2CC2)CC1)c1nc(-c2ccc(OC)cc2)cs1,30.1% (inactive)
20,CSc1ccc(N(C)c2nc(C)nc3c2CCC3)cc1,-28.3% (active)

# — PubChem BioAssay (NCI)
